SMILES strings stand for the structures. Where a name gives a salt, the structure may show the parent alone. ± gives the standard deviation of the averaged measurements.

This assay deals with E. coli TESEC Mtb Asd. Put plainly: growth (OD600 after 10 h); higher = more growth (less inhibition). Particulars: arabinose induction (level): High; compound 0.1 mM; raw OD600 reference: median of DMSO wells 0.331, cell-free background 0.041. As to the method: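 TESEC E. coli strains in which the native enzyme is deleted and replaced by arabinose-inducible Mtb Asd, DapB, CysH or TrpD, each grown in its selective medium. Strains were screened against the Prestwick library at 0.1 mM and 1% DMSO in 384-well format at low and high arabinose induction. Growth is read as OD600 after 10 h in triplicate.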
In the case of `CCCNC(C)(C)COC(=O)c1ccccc1` [Meprylcaine hydrochloride], the growth came to 0.281 ± 0.061.

Turning to `CN1CCC(=C2c3ccccc3CCc3cccnc32)CC1` [Azatadine maleate], the growth was determined as 0.209 ± 0.017.

On to `CNC(=C[N+](=O)[O-])NCCSCc1csc(CN(C)C)n1` [Nizatidine], for which the growth was determined as 0.368 ± 0.033.

The molecule `Fc1ccc(C(c2ccc(F)cc2)N2CCN(C/C=C/c3ccccc3)CC2)cc1` [Flunarizine dihydrochloride] gave a growth of 0.0843 ± 0.013.

Molecule `CC(C(=O)O)c1cccc(C(=O)c2ccccc2)c1` (centres undefined) [Ketoprofen] had a growth of 0.247 ± 0.013.

On to `C1N2CN3CN1CN(C2)C3` [Methenamine], for which the growth is 0.345 ± 0.048.

Regarding `Cc1c(N(C)CS(=O)(=O)O)c(=O)n(-c2ccccc2)n1C` [Dipyrone], the growth came out at 0.488 ± 0.025.

Molecule `Cc1onc(-c2ccccc2)c1-c1ccc(S(N)(=O)=O)cc1` [Valdecoxib] returned a growth of 0.196 ± 0.038.

The molecule `O=C(C1CCCCC1)N1CC(=O)N2CCc3ccccc3C2C1` (centres undefined) [Praziquantel] showed a growth of 0.391 ± 0.074.

With `Clc1ccc(Cn2c(CN3CCCC3)nc3ccccc32)cc1` [Clemizole hydrochloride], the growth came out at 0.174 ± 0.038.

With `O=C(O)c1ccccc1OP(=O)(O)O` [Fosfosal], the growth stood at 0.349 ± 0.051.

Turning to `COc1ccc(C2CNC(=O)C2)cc1OC1CCCC1` (centres undefined) [Rolipram], the growth was 0.373 ± 0.044.

The molecule `CCC1=C(C)CN(C(=O)NCCc2ccc(S(=O)(=O)NC(=O)N[C@H]3CC[C@H](C)CC3)cc2)C1=O` [Glimepiride] came in with a growth of 0.338 ± 0.064.

The molecule `CC(=O)Nc1c(I)c(C(=O)N[C@H]2C(O)O[C@H](CO)[C@@H](O)[C@@H]2O)c(I)c(N(C)C(C)=O)c1I` (some centres undefined) [Metrizamide] showed a growth of 0.247 ± 0.017.
